Source: PubChem (National Center for Advancing Translational Sciences (NCATS))
The list is not random: actives were taken first. Their share in the collection is about 11%.
L3MBTL1 block: blocks human L3MBTL1; Potency, µM (doses to about 57.1 µM), most hits filed as inhibitors; AID 485360; AlphaScreen L3MBTL1–H3K9me1 peptide binding; 230,000 tested, 0.66% active; also: nearly all actives have a fitted effect of over 60% in size
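Displacement of a biotinylated histone H3(1-15) peptide monomethylated at Lys9 (75 nM) from L3MBTL1 (50 nM) was measured by AlphaScreen after a 30 min room-temperature compound incubation; cefsulodin titration served as intraplate control.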
BAZ2B inh: BAZ2B (human) inhibition. AlphaScreen BAZ2B-H3K14Ac peptide displacement. 360,000 tested, 4.4% active. Potency, µM (doses to about 114 µM), actives largely listed as inhibitors. Q9UIF8; also: nearly all actives have a fitted effect of over 60% in size
Target sequence (Q9UIF8 whole entry, looked up): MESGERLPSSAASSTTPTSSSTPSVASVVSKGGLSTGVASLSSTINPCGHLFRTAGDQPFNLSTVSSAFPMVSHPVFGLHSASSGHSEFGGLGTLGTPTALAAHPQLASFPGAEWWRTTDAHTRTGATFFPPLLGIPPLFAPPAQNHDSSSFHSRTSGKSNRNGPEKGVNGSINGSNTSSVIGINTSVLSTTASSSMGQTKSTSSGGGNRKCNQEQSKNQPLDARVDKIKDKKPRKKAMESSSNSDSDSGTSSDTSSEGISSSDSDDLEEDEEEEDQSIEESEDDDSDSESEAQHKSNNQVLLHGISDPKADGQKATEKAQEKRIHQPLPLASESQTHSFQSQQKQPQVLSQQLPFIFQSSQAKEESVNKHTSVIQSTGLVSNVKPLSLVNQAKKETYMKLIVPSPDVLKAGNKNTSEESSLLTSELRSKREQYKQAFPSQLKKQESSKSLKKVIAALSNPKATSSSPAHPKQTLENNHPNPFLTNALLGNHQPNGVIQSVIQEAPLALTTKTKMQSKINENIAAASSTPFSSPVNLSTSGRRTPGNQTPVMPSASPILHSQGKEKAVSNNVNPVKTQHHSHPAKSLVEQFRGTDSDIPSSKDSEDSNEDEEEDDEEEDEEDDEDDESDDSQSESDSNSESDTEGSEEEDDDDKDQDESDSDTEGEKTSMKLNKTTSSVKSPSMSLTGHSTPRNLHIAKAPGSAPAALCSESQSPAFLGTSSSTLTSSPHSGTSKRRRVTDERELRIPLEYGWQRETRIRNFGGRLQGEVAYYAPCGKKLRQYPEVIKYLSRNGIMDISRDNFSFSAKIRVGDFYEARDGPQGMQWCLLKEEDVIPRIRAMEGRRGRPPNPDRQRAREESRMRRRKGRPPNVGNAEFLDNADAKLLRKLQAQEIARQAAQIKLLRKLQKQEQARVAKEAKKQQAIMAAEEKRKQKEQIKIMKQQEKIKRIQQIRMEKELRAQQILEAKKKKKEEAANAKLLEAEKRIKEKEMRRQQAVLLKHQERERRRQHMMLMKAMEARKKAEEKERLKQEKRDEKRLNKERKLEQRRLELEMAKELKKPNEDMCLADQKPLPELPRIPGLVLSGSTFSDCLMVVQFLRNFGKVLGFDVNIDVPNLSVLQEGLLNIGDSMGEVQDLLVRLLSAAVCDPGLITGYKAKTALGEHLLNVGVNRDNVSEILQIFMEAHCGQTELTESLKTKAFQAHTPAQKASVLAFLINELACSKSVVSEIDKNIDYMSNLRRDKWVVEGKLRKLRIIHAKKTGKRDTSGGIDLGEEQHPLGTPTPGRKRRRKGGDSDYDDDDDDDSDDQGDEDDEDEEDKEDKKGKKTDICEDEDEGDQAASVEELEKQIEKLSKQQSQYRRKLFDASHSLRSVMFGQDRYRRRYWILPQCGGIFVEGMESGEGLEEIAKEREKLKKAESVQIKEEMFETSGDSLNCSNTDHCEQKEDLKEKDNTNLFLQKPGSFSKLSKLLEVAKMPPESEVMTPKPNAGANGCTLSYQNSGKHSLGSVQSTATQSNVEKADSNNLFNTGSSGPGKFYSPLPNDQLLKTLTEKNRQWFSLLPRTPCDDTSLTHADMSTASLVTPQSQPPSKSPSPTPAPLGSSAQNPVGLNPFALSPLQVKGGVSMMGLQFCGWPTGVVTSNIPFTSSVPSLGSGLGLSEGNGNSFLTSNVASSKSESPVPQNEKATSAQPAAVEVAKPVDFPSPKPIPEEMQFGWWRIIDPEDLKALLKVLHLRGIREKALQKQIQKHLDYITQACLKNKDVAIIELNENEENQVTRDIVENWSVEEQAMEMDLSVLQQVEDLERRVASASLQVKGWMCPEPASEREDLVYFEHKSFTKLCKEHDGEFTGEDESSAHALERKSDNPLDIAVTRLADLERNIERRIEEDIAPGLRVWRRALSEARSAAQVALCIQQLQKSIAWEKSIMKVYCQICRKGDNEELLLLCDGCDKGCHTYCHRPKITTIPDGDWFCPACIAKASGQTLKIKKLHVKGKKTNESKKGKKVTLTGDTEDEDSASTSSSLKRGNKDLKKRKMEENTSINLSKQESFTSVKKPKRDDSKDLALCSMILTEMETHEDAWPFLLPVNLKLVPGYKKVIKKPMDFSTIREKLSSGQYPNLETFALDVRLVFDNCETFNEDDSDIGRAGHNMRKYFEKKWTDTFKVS
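AlphaScreen displacement: compounds (up to 110uM) incubated 30 min at room temperature with a preformed 50 nM BAZ2B/50 nM biotinylated H3K14Ac peptide complex in PBS pH 7.4 with Tween-20. Donor and acceptor beads at 10 ug/mL final added, 20 min light-protected before reading.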
JMJD2A Tudor: blocks the human JMJD2A Tudor domain. O75164. AlphaScreen JMJD2A-Tudor / H3K4me3 peptide binding. Potency, µM (highest dose often 114 µM), usual class: inhibitors. 390,000 tested, 4.4% active. AID 504339; also: nearly all actives have a fitted effect of over 50% in size
HP1b chromo inh: HP1-beta chromodomain-methylated histone interaction inhibition. P83916. AlphaScreen HP1-beta / biotin-H3K9me3 peptide binding. Potency, µM (titrated, usually from 114 µM), actives largely listed as inhibitors. 390,000 tested, 0.56% active. AID 540317; also: nearly all actives have a fitted effect of over 70% in size
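AlphaScreen: HP1-beta (50 nM) preformed 30 min with biotin-H3(1-18)K9me3 peptide (50 nM) in PBS pH 7.4, 0.01% Tween-20. Compound added for 30 min at RT, then streptavidin donor/nickel chelate acceptor beads (10 ug/mL) for 30 min.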
G9a block: inhibitors of human histone lysine methyltransferase G9a; G9a H3K9 monomethylation, AlphaScreen, 2 h; Q96KQ7; AID 504332; 350,000 tested, 8.8% active; Potency, µM (doses to about 102 µM), usual class: inhibitors; also: nearly all actives have a fitted effect of over 75% in size
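Step 1: enzyme (final 20 nM) with compound, 15 min RT. Step 2: substrate peptide 500 nM and SAM 20 uM, 2 h RT. Step 3: anti-H3K9me1 antibody and AlphaScreen beads, 10 min, then plate read.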
Of the large screens only hits and unclear results are named; the others gave an inactive call. Calls follow the shape of the dose curve; as a rule, active = well fitted inhibition curve with a large enough effect; inconclusive = small, poorly fitted or top-dose-only effect; inactive = no such curve, though single readings can be large or run the other way.

CC(C)CCSc1nc2c(c(=O)[nH]c(=O)n2C)n1CCCc1ccccc1	G9a block 40µM
COc1ccc(CN2CCN(C(=O)c3cccc4ccccc34)CC2)cc1Br	BAZ2B inh 50µM, JMJD2A Tudor 18µM, G9a block 28µM
O=C(COc1ccccc1)NNC(=S)NC(=O)c1ccccc1	JMJD2A Tudor 18µM, G9a block 2.2µM (no result: BAZ2B inh)
Cn1c(SCc2ccc(F)cc2)nc2ccc(C(=O)NCc3ccc(F)cc3)cc21	none (no result: L3MBTL1 block)
COCCn1nnnc1C(CC(C)C)N1CCN(C(=O)c2ccco2)CC1 (stereo not drawn)	BAZ2B inh 79µM, G9a block 40µM
COc1ccccc1OCCNC(=O)C1CCN(C(C)=O)CC1	G9a block inconclusive (no result: L3MBTL1 block)
O=C(CSc1nc2scc(-c3ccco3)c2c(=O)n1-c1ccccc1)N1CCOCC1	none
CNc1cc([N+](=O)[O-])ccc1N/C=C/C(=O)c1cccs1	BAZ2B inh 50µM, JMJD2A Tudor inconclusive, G9a block inconclusive
CCOCCCNCC(=O)NC1(C)C2CCC(C2)C1(C)C (stereo not drawn)	BAZ2B inh 56µM, JMJD2A Tudor 6.3µM, G9a block inconclusive (no result: L3MBTL1 block)
Oc1cccnc1CN1CCOCC1	JMJD2A Tudor 7.9µM (no result: L3MBTL1 block, BAZ2B inh, G9a block)
CSc1ccc(CCNC(=O)CCc2c(C)nc3c4cccnc4nn3c2C)cc1	none (no result: L3MBTL1 block)
CCCCc1nn2c(C)c(-c3ccc(OCC)cc3)nc2s1	BAZ2B inh inconclusive (no result: L3MBTL1 block)
Cc1nc2ccn(Cc3cccnc3)c(=O)c2cc1C(=O)N1CCN(c2ccc(F)cc2)CC1	none (no result: L3MBTL1 block)
CN(Cc1ccc(F)cc1)S(=O)(=O)c1nnc(NC(=O)c2ccccc2Br)s1	none (no result: L3MBTL1 block)
COc1ccc(S(=O)(=O)N(C)C)cc1NC(=O)c1ccc(OCC(=O)N2CCOCC2)c(OC)c1	G9a block 50.1µM
CN(C)CCCN1C(=O)C(O)=C(C(=O)c2cc3ccccc3o2)C1c1ccccc1 (stereo not drawn)	BAZ2B inh inconclusive, G9a block 14µM
CCc1nnc(NC(=O)CSc2nc3[nH]c(=O)cc(O)c3s2)s1	JMJD2A Tudor inconclusive, G9a block inconclusive
COC(=O)c1[nH]c2cc(OC)ccc2c1N	JMJD2A Tudor inconclusive, G9a block 3.5µM
CC(CNC(=O)CN1C(=O)COc2ccc(S(=O)(=O)N3CCCCCC3)cc21)c1ccccc1 (stereo not drawn)	BAZ2B inh inconclusive (no result: L3MBTL1 block)
O=C(CSc1nc2ccccc2n1CCc1ccccc1)c1ccc(O)c(O)c1	L3MBTL1 block 3.16µM, BAZ2B inh 2.51µM, JMJD2A Tudor 7.94µM, HP1b chromo inh 25.1µM (no result: G9a block)
Cc1cc(/C([O-])=C(/C(=S)Nc2ccccc2)[n+]2ccccc2)c(C)n1-c1ccccc1	BAZ2B inh inconclusive, HP1b chromo inh inconclusive, G9a block 50µM (no result: L3MBTL1 block, JMJD2A Tudor)
COc1cccc(C2C(C(=O)c3sc(C)nc3C)=C(O)C(=O)N2CCN2CCOCC2)c1OC (stereo not drawn)	BAZ2B inh inconclusive, G9a block inconclusive
O=c1cccc2n1Cc1cc3ccccc3nc1-2	G9a block 44.7µM
Nc1nc(C(=O)N2CCOCC2)nn1S(=O)(=O)c1ccccc1	BAZ2B inh 50µM, JMJD2A Tudor 20µM, G9a block 18µM
O=c1cc(CSc2ccc(Cl)cc2)[nH]c2[nH]n(-c3ccccc3)c(=O)c12	L3MBTL1 block inconclusive, BAZ2B inh 35.5µM, JMJD2A Tudor inconclusive, HP1b chromo inh inconclusive, G9a block 39.8µM
Cc1ccc(S(=O)(=O)Nc2c(NC3CCCCC3)c3ccccc3oc2=O)cc1C	none (no result: L3MBTL1 block, G9a block)
Cc1ccc(S(=O)(=O)N(C)c2ccccc2C(=O)N2CCCC2)cc1	none (no result: L3MBTL1 block, G9a block)
CN1CCC(=NNC(=O)C(=O)NC2CCCCC2)CC1	JMJD2A Tudor inconclusive (no result: L3MBTL1 block)
CC12C=CC(=O)C=C1[C@@H](F)CC1C2C(O)CC2(C)C1CC[C@]2(O)C(=O)CO (stereo partly drawn)	none (no result: L3MBTL1 block, BAZ2B inh, JMJD2A Tudor, HP1b chromo inh)
Cc1ccc(S(=O)(=O)N2CCOC2CNC(=O)C(=O)NCc2ccccn2)cc1 (stereo not drawn)	none (no result: L3MBTL1 block)
CCN(CC)c1cc2c(cc1F)c(=O)c(S(=O)(=O)c1ccccc1)cn2Cc1ccccc1	none (no result: L3MBTL1 block)
CCOC(=O)c1cc(-c2ccc(F)cc2)n(CCC(=O)Nc2cc(OC)cc(OC)c2)c1C	JMJD2A Tudor inconclusive, HP1b chromo inh inconclusive, G9a block inconclusive (no result: L3MBTL1 block)
O=C(C1CCC1)N1CCc2cc(S(=O)(=O)NCc3ccc(F)cc3)ccc21	none (no result: L3MBTL1 block, BAZ2B inh)
Cc1ccnc(Nc2nc(-c3c(C)nc4sccn34)cs2)c1	BAZ2B inh 45µM, JMJD2A Tudor inconclusive, G9a block inconclusive (no result: L3MBTL1 block)
CCOC(=O)c1ccc(NC(=O)CC2Nc3ccccc3NC2=O)cc1 (stereo not drawn)	none (no result: L3MBTL1 block)
O=C(Nc1ccc(Cl)cc1)C1CCN(c2nc3ccccc3nc2C(F)(F)F)CC1	none (no result: L3MBTL1 block)
CCOC(=O)Cc1[nH]nc2c1C(c1cc(OC)ccc1OC)C(C#N)=C(N)O2 (stereo not drawn)	BAZ2B inh inconclusive, JMJD2A Tudor inconclusive
O=C(O)c1ccc2c(c1)C(=O)N([C@@H](Cc1ccc(O)cc1)C(=O)O)C2=O	none (no result: HP1b chromo inh)
COc1ccc(/C=C2\SC(=S)N(CCC(=O)Nc3ccccc3C(=O)O)C2=O)cc1	BAZ2B inh inconclusive, JMJD2A Tudor inconclusive, HP1b chromo inh inconclusive, G9a block 71µM (no result: L3MBTL1 block)
Cc1ccc(CC(=O)NCc2ccc(Cl)cc2)cc1	BAZ2B inh inconclusive, JMJD2A Tudor inconclusive, HP1b chromo inh inconclusive
O=C(c1ccc2oc(CCc3ccccc3)nc2c1)N1CC[C@H](O)C1	none (no result: L3MBTL1 block)
COc1cccc(-c2c(C#N)c(SC)nc3cc(C)nn23)c1	none
Cc1ccc(C(=O)C(C(=O)/C=C/c2ccccc2)=C2SCCCS2)cc1	L3MBTL1 block inconclusive, BAZ2B inh inconclusive, JMJD2A Tudor inconclusive, HP1b chromo inh inconclusive, G9a block 7.1µM
CCc1cc(C(=O)Nc2c(C)nn(Cc3ccc(C)cc3)c2C)no1	none (no result: L3MBTL1 block)
CCN(CC)CCOC(=O)c1ccc(N/C=C(/C#N)c2nc(-c3ccc(OC)cc3)cs2)cc1	BAZ2B inh inconclusive, JMJD2A Tudor 56µM, HP1b chromo inh inconclusive, G9a block 11µM (no result: L3MBTL1 block)
CC1(NC(=O)Nc2cc([N+](=O)[O-])ccc2O)CCS(=O)(=O)C1 (stereo not drawn)	none
CS(=O)(=O)n1nc(OC(=O)c2cc(Br)ccc2Cl)cc1N	G9a block 32µM
Cc1cc(C)nc(NS(=O)(=O)c2ccc(NC(=O)CCC(=O)O)cc2)n1	none (no result: L3MBTL1 block, BAZ2B inh, G9a block)
O=C1NC2=C(CCc3ccccc32)C(c2ccc(Br)cc2)N1 (stereo not drawn)	G9a block 35µM (no result: L3MBTL1 block)
C=CCn1c(SCc2csc(-c3ccc(C)cc3)n2)nnc1-c1ccccc1OC	JMJD2A Tudor inconclusive, G9a block 32µM
O=C(Nc1nnc(SCC(=O)N2CCCCC2)s1)c1cccs1	JMJD2A Tudor inconclusive, G9a block 8.9µM
NS(=O)(=O)c1ccc(NC(=O)CSc2n[nH]c(=O)n2Cc2ccccc2)cc1	G9a block inconclusive (no result: L3MBTL1 block)
